Measured values as given in the supplement of paper PMC11172423.
Values without a mark were called inactive.

Tested on: Madurella mycetomatis MM55
Assay: growth relative to untreated control; higher = less inhibition, active = 20 or less
Settings: 25 µM
Protocol: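 Hyphal fragments of M. mycetomatis MM55 or F. senegalensis CBS197.79 in RPMI 1640/MOPS were exposed to each MMV COVID Box or Global Health Priority Box compound at 100 or 25 µM for 7 days at 37 °C. Viability was read with MTS (490 nm, M. mycetomatis) or resazurin (600 nm, F. senegalensis), background-corrected with a medium-only control and expressed as % growth relative to the untreated growth control. Inhibition of more than 80% was taken as growth inhibition.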

Compound	growth
CNC(=O)O/N=C(/C)SC	112%
C[C@@H]1O[C@@H](O[C@@H]2C=C3CC[C@@H]4[C@H](CC[C@]5(C)[C@@H](c6ccc(=O)oc6)CC[C@]45O)[C@@]3(C)CC2)[C@H](O)[C@H](O)[C@H]1O	93.2%
Cc1cc(C2=NOC(c3cc(Cl)cc(Cl)c3)(C(F)(F)F)C2)ccc1C(=O)NCC(=O)NCC(F)(F)F (stereo not given)	43.8%
COC(=O)N(C(=O)N1CO[C@@]2(C(=O)OC)Cc3cc(Cl)ccc3C2=N1)c1ccc(OC(F)(F)F)cc1	46.3%
CCS(=O)c1c(C#N)nn(-c2c(Cl)cc(C(F)(F)F)cc2Cl)c1N (stereo not given)	91.7%
CN1C2CCC1CC(C#N)C2 (stereo not given)	85.6%
CC1(C)C(/C=C(\Cl)c2ccc(Cl)cc2)C1C(=O)OC(C#N)c1ccc(F)c(Oc2ccccc2)c1 (stereo not given)	119%
Clc1ccc(C(OCCN2CCCCC2)c2ccccc2)cc1 (stereo not given)	120%
CN1CCN(C(=O)O[C@H]2c3nccnc3C(=O)N2c2ccc(Cl)cn2)CC1	72.7%
C[C@@H]1C[C@@H]([C@H](O)CC2CC(=O)NC(=O)C2)C(=O)[C@@H](C)C1	31.4%
CNC(=O)c1cc(Cl)cc(C)c1NC(=O)c1cc(Br)nn1-c1ncccc1Cl	81.9%
COc1ccc(Cc2nccc3cc(OC)c(OC)cc23)cc1OC	78%
ClC1=C(Cl)[C@@]2(Cl)[C@H]3C[C@@H](Cl)[C@H](Cl)[C@H]3[C@@]1(Cl)C2(Cl)Cl	104%
CN(C)[C@@H]1C(=O)C(C(N)=O)=C(O)[C@@]2(O)C(O)=C3C(=O)c4c(O)cccc4[C@@](C)(O)[C@H]3C[C@@H]12	102%
CC1(C)C(C=C(Cl)Cl)C1C(=O)OCc1cccc(Oc2ccccc2)c1 (stereo not given)	78.1%
COc1cc(/C=N/c2c(SC(F)(F)F)c(C#N)nn2-c2c(Cl)cc(C(F)(F)F)cc2Cl)ccc1O	21%
CC(c1ccc(C(F)(F)F)nc1)S(C)(=O)=NC#N (stereo not given)	71.6%
CNC(=O)Oc1cccc2ccccc12	95.8%
CNC(=O)c1cc(C#N)cc(C)c1NC(=O)c1cc(Br)nn1-c1ncccc1Cl	69.7%
CN(C)CCn1c(Nc2cc(Cl)cc(C(F)(F)F)c2)nc2cnc(NC3CCCC3)cc21	39.6%

Same assay, conditions: 100 µM

Compound	growth
CNC(=O)O/N=C(/C)SC	137%
C[C@@H]1O[C@@H](O[C@@H]2C=C3CC[C@@H]4[C@H](CC[C@]5(C)[C@@H](c6ccc(=O)oc6)CC[C@]45O)[C@@]3(C)CC2)[C@H](O)[C@H](O)[C@H]1O	82.8%
Cc1cc(C2=NOC(c3cc(Cl)cc(Cl)c3)(C(F)(F)F)C2)ccc1C(=O)NCC(=O)NCC(F)(F)F (stereo not given)	9.07% (active)
COC(=O)N(C(=O)N1CO[C@@]2(C(=O)OC)Cc3cc(Cl)ccc3C2=N1)c1ccc(OC(F)(F)F)cc1	115%
CCS(=O)c1c(C#N)nn(-c2c(Cl)cc(C(F)(F)F)cc2Cl)c1N (stereo not given)	92.4%
CN1C2CCC1CC(C#N)C2 (stereo not given)	117%
CC1(C)C(/C=C(\Cl)c2ccc(Cl)cc2)C1C(=O)OC(C#N)c1ccc(F)c(Oc2ccccc2)c1 (stereo not given)	119%
Clc1ccc(C(OCCN2CCCCC2)c2ccccc2)cc1 (stereo not given)	4.6% (active)
CN1CCN(C(=O)O[C@H]2c3nccnc3C(=O)N2c2ccc(Cl)cn2)CC1	88.8%
C[C@@H]1C[C@@H]([C@H](O)CC2CC(=O)NC(=O)C2)C(=O)[C@@H](C)C1	3.56% (active)
CNC(=O)c1cc(Cl)cc(C)c1NC(=O)c1cc(Br)nn1-c1ncccc1Cl	57%
COc1ccc(Cc2nccc3cc(OC)c(OC)cc23)cc1OC	83.4%
ClC1=C(Cl)[C@@]2(Cl)[C@H]3C[C@@H](Cl)[C@H](Cl)[C@H]3[C@@]1(Cl)C2(Cl)Cl	130%
CN(C)[C@@H]1C(=O)C(C(N)=O)=C(O)[C@@]2(O)C(O)=C3C(=O)c4c(O)cccc4[C@@](C)(O)[C@H]3C[C@@H]12	82.5%
CC1(C)C(C=C(Cl)Cl)C1C(=O)OCc1cccc(Oc2ccccc2)c1 (stereo not given)	151%
COc1cc(/C=N/c2c(SC(F)(F)F)c(C#N)nn2-c2c(Cl)cc(C(F)(F)F)cc2Cl)ccc1O	53.9%
CC(c1ccc(C(F)(F)F)nc1)S(C)(=O)=NC#N (stereo not given)	173%
CNC(=O)Oc1cccc2ccccc12	85.3%
CNC(=O)c1cc(C#N)cc(C)c1NC(=O)c1cc(Br)nn1-c1ncccc1Cl	55.9%
CN(C)CCn1c(Nc2cc(Cl)cc(C(F)(F)F)c2)nc2cnc(NC3CCCC3)cc21	124%
